Screening results from PubChem BioAssay.
NF-kB expr up = compounds increasing NF-kB expression in human neuronal cells. NF-kB reporter expression; active compounds read high. fold change at 12.5 µM. hit rate 1.6% among 190,000; in the data active = fold change above about 3.3
Wee1 degr inh = human Wee1 degradation inhibition, primary screen | P30291 | HeLa Luc-Wee1K328M stability, luciferase luminescence; 100% = proteasome inhibitor MG132 effect | reporter increase, % at 5 µM | hit rate 1.2% among 220,000;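 active = activation above the mean of all tested compounds plus 3 SD, set per screening run, cut at about 8.8% in these data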;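 note: cells exposed to compound for 20 h before luminescence read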
Target sequence (P30291 whole entry K328M): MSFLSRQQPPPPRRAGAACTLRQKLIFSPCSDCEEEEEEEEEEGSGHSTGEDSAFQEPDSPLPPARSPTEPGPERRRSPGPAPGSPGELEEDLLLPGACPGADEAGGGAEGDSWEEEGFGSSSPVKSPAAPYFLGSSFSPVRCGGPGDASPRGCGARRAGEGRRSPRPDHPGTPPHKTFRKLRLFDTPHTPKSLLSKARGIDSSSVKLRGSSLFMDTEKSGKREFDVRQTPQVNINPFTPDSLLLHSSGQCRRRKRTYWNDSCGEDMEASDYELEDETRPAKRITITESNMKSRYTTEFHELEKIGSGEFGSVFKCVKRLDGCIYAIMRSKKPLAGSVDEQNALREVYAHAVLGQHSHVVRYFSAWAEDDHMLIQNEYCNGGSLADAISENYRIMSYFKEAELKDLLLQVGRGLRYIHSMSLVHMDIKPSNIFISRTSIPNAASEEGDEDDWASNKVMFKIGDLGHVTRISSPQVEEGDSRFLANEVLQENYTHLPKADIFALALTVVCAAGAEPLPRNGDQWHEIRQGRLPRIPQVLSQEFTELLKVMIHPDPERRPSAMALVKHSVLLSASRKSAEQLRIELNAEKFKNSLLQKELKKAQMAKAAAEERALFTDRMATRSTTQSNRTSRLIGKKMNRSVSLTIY
Hsp70 act = Hsp70 transcriptional activation, primary screen | HeLa Hsp70 promoter luciferase reporter, luminescence; scaled: vehicle 0, proteasome-inhibitor control 100% | activation, % at 10 µM | hit rate 0.04% among 200,000;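 active = activation above the mean across all tested compounds plus 3 SD, cutoff set per campaign, cut at about 5.5% in these data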
STAT1 act = STAT1 signaling activation. NIH 3T3 STAT1-luciferase reporter, IFN-gamma, luminescence; 100% = IFN-gamma alone, no compound. activation (% of control), % at 5.5 µM. hit rate 2.6% among 200,000. AID 932;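 active = activation above the screen-wide mean activation plus 3 SD, cut at about 130% in these data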
APP 5UTR inh = APP translation inhibition. inhibition, % at 2 µM. AID 1285. hit rate 0.82% among 190,000. SH-SY5Y APP 5'UTR-luciferase reporter, luminescence;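 active = inhibition above a set limit, derived from the sample mean plus 3 SD, cut at about 45% in these data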
APP 5'UTR act = APP 5'UTR luciferase reporter activation | SH-SY5Y APP 5'UTR luciferase reporter, luminescence; zero percent = DMSO vehicle wells | activation, % at 2 µM | hit rate 1% among 190,000 | AID 1276;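 active = activation above a set limit, based on mean plus 3 SD of controls, cut at about 140% in these data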
STAT1 activ conf = confirmation of STAT1 signaling activators. shares compounds with STAT1 act. hit rate 97% among 1,200. AID 1262. NIH 3T3 STAT1-luciferase reporter, IFN-gamma potentiation, luminescence; 100% = IFN-gamma EC80 alone, no compound. activation (% of control), % at 5.7 µM;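 active = activation above a set limit carried over from the earlier primary STAT1 screen, cut at about 140% in these data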
NFkB act STAT1ct = NF-kappaB activation in STAT1 activator counter-screen; AID 1306; shares compounds with STAT1 act; activation (% of control), % at 5.7 µM; HEK293T NF-kB luciferase reporter, TNF-alpha stimulated, luminescence; 100% = TNF-alpha with vehicle only; hit rate 43% among 1,200;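 active = activation above the mean of solvent-only control wells plus 3 SD, set per campaign, cut at about 130% in these data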;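 note: TNF-alpha given at a submaximal dose yielding about 80% of full reporter signal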
STAT3 act 2 = human STAT3 activation in STAT1 activator counter-screen. activation (% of control), % at 5.7 µM. shares compounds with STAT1 act. U3A cells STAT3-luciferase reporter, IL-6, luminescence; cells lack STAT1; 100 = IL-6 alone, no compound effect. hit rate 46% among 1,200. AID 1316;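 active = activation above the solvent-only control well mean plus 3 SD, set per plate batch, cut at about 110% in these data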;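 note: higher means more STAT3 reporter activation so hits are non-selective activators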
Hsp70 act DR = dose-dependent Hsp70 transcriptional activation | calls only at 99 µM | hit rate 10% among 70 | shares compounds with Hsp70 act | HeLa hsp70.1pr-luc reporter, luciferase luminescence;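 active = over 50% activation at some tested dose; inactive = under 50% activation at every tested dose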
Wee1 degr conf = confirmation of human Wee1 degradation inhibitors; shares compounds with Wee1 degr inh; HeLa Luc-Wee1K328M degradation, luminescence; vehicle 0%, proteasome-blocked wells 100%; activation, % at 5 µM; hit rate 4% among 1,100; AID 1410; in the data active = activation above about 8.9%
Large screens that a line does not name were inactive (follow-up assays come after a bar, where shown). Compounds with a hit are over-represented: about 4.8% of the library has one in this group of screens.

CCOc1ccc(CC(=O)Nc2c(C(N)=O)oc3ccccc23)cc1OCC	none
CN(C)/C=C1/NC(=S)NC1=O	Hsp70 act 6.1 | Hsp70 act DR inactive
Clc1ccc(Nc2nc(C3CC3)cs2)cc1	NF-kB expr up 5.1, Wee1 degr inh 12, STAT1 act 154, APP 5'UTR act 180 | STAT1 activ conf 188 | NFkB act STAT1ct 142 | STAT3 act 2 inactive | Wee1 degr conf inactive
O=[N+]([O-])C1=C(Nc2cccc3ccccc23)CS(=O)(=O)C1	none
CNc1nc(-c2ccc3c(c2)CCN3C(=O)c2ccccc2F)cs1	NF-kB expr up 7.5, Wee1 degr inh 11, STAT1 act 159, APP 5'UTR act 208 | STAT1 activ conf 215 | NFkB act STAT1ct 143 | STAT3 act 2 inactive | Wee1 degr conf inactive
CCCC(=O)N1CCN(c2ccc(NC(=O)c3ccc([N+](=O)[O-])o3)cc2)CC1	Hsp70 act 15, STAT1 act 148, APP 5UTR inh 70 (no result: NF-kB expr up) | Hsp70 act DR inactive
Cc1ccc(-c2nc(NC(=O)c3nn(C)cc3[N+](=O)[O-])sc2C)cc1C	Hsp70 act 14, APP 5UTR inh 96 | Hsp70 act DR inactive
c1cncc(CNc2ncn[nH]2)c1	none (no result: NF-kB expr up, Hsp70 act, STAT1 act, APP 5UTR inh, APP 5'UTR act)
Cc1ccc(CSc2nnc(-c3ccccn3)n2C)cc1	none
O=C(O)c1ccc(/C=N/Nc2ccc(C(F)(F)F)cn2)cc1	NF-kB expr up 3.9, Wee1 degr inh 13, STAT1 act 155, APP 5'UTR act 138 | STAT1 activ conf 210 | NFkB act STAT1ct inactive | STAT3 act 2 124 | Wee1 degr conf inactive
CCC1CCC(NC(=O)Nc2cccc(OC)c2)CC1 (centres undefined)	NF-kB expr up 4.5, Wee1 degr inh 16, STAT1 act 159, APP 5'UTR act 158 | STAT1 activ conf 168 | NFkB act STAT1ct inactive | STAT3 act 2 123 | Wee1 degr conf inactive
COc1cc(C(=O)N(CCc2ccccc2)C2=CC3CCC(C2)N3C)cc(OC)c1OC (centres undefined)	none
COc1ccc(NC(=O)c2cc(-c3cccs3)on2)cc1OC	none
COc1ccc(NC(=O)COC(=O)CNS(=O)(=O)c2ccccc2)cc1OC	none
COCCn1c(SCC(=O)NCc2ccccc2)nnc1-c1ccco1	none
O=C(O)CCc1nc2ccccc2n(CCc2ccccc2)c1=O	none
Cc1ccc(NC(=O)COc2ccccc2C=O)cc1Cl	NF-kB expr up 6.8, Wee1 degr inh 16, STAT1 act 200, APP 5'UTR act 154 | STAT1 activ conf 209 | NFkB act STAT1ct 137 | STAT3 act 2 inactive | Wee1 degr conf inactive
Cc1ccc(NC(=S)NC(NC(=O)c2ccccc2)C(Cl)(Cl)Cl)c(C)c1 (centres undefined)	Hsp70 act 7.0 | Hsp70 act DR inactive
Cc1ccc(-n2c(Cn3ncc4ccccc4c3=O)n[nH]c2=S)cc1	none
O=C(NCC1COc2ccccc2O1)C1CCCN(S(=O)(=O)c2cnc[nH]2)C1 (centres undefined)	Hsp70 act 5.8 (no result: NF-kB expr up) | Hsp70 act DR inactive
CCCCOC(=O)c1ccc(NC(=O)c2cc(Cl)ccc2OC)cc1	none
Cc1ccc(NC(=O)Nc2ccc(Cl)cn2)cc1	Wee1 degr inh 11, STAT1 act 172 | STAT1 activ conf 171 | NFkB act STAT1ct inactive | STAT3 act 2 inactive | Wee1 degr conf inactive
Cc1ccc(/C=C2\SC(N)=NC2=O)s1	none
O=C(Nc1nc2c(s1)CCCC2)c1ccc2ncsc2c1	Wee1 degr inh 20, STAT1 act 182, APP 5'UTR act 160 | STAT1 activ conf 271 | NFkB act STAT1ct 139 | STAT3 act 2 111 | Wee1 degr conf inactive
O=C(CNc1cccc(Cl)c1)NNC(=S)NCc1ccccc1	none
COc1cc(SC)ccc1C(=O)Nc1ccc2c(c1)OCO2	NF-kB expr up 7.6, Wee1 degr inh 13, STAT1 act 153, APP 5'UTR act 170 | STAT1 activ conf 250 | NFkB act STAT1ct 136 | STAT3 act 2 inactive | Wee1 degr conf inactive
CC(C)(C)c1cc(C(=O)N/N=C/c2ccc(O)cc2)n(-c2ccccc2)n1	none
COc1ccc(NC(=O)CSc2nc(C)cs2)cc1OC	none
COc1ccc2nc(Nc3nc(C)c(C(C)=O)s3)sc2c1	Wee1 degr inh 12, STAT1 act 164 | STAT1 activ conf 180 | NFkB act STAT1ct inactive | STAT3 act 2 inactive | Wee1 degr conf inactive
O=C(Nc1ccc(N2CCCCC2)cc1)c1ccc(F)cc1	Wee1 degr inh 11, STAT1 act 162 | STAT1 activ conf 216 | NFkB act STAT1ct inactive | STAT3 act 2 inactive | Wee1 degr conf inactive
CCOC(=O)COc1ccc2c(=O)c(-c3ccc(OC)c(OC)c3)c(C(=O)OCC)oc2c1	none (no result: NF-kB expr up, Hsp70 act, STAT1 act, APP 5UTR inh, APP 5'UTR act)
CC1C/C(=C/c2ccncc2)C(=O)/C(=C/c2ccncc2)C1 (centres undefined)	Hsp70 act 178, APP 5UTR inh 95 | Hsp70 act DR active
O=C(/C=C\Nc1ccc(Br)cc1)c1cccnc1	NF-kB expr up 8.8, Wee1 degr inh 11, STAT1 act 162, APP 5'UTR act 210 | STAT1 activ conf 198 | NFkB act STAT1ct inactive | STAT3 act 2 inactive | Wee1 degr conf inactive
O=C1C=CC(O)(c2cc(=O)c3c(O)cc(O)cc3o2)C=C1	Wee1 degr inh 41, Hsp70 act 25, STAT1 act 162 | STAT1 activ conf inactive | NFkB act STAT1ct 185 | STAT3 act 2 131 | Hsp70 act DR active | Wee1 degr conf 69
Cc1cc(C(=O)Cn2ncc(Cl)c(Cl)c2=O)c(C)n1CC(F)(F)F	Hsp70 act 16, APP 5UTR inh 75 | Hsp70 act DR inactive
CCN(/C=N/c1sc2c(c1C#N)CCCCC2)CC	NF-kB expr up 4.2, Wee1 degr inh 13, STAT1 act 158 | STAT1 activ conf 182 | NFkB act STAT1ct 135 | STAT3 act 2 125 | Wee1 degr conf inactive
